From PubChem BioAssay (NCI)
“And” between values parts separate entries of the source, which are not always exact repeats. Equal values may be shown once. The panel holds about 83,000 compounds, 20% with a hit somewhere; the sample as a whole holds those more often.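 Testing used 96-well plates and a 48-hour single-concentration exposure. Example: -40 means 40% of the starting cells died.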 The source made the active and inactive calls. Rule for the calls: active = growth percent below 10; inactive = the rest.

How the values were obtained:
Test in all cases: NCI-60 one-dose screen, 48 h (100 = growth as untreated, 0 = no growth, -100 = all killed)
Conditions in all cases: 10 µM unless noted
HCT-15 colon = system: HCT-15 colon
HT29 colon = system: HT29 colon
SNB-19 CNS = system: SNB-19 CNS
PC-3 prostate = system: PC-3 prostate
SK-MEL-5 melanoma = system: SK-MEL-5 melanoma
UACC-62 melanoma = system: UACC-62 melanoma
LOX IMVI melanoma = system: LOX IMVI melanoma
SK-MEL-28 melanoma = system: SK-MEL-28 melanoma
SK-MEL-2 melanoma = system: SK-MEL-2 melanoma
EKVX NSCLC = system: EKVX NSCLC
SN12C renal = system: SN12C renal
UO-31 renal = system: UO-31 renal
TK-10 renal = system: TK-10 renal
ACHN renal = system: ACHN renal
CAKI-1 renal = system: CAKI-1 renal
A498 renal = system: A498 renal
CCRF-CEM leukemia = system: CCRF-CEM leukemia
MOLT-4 leukemia = system: MOLT-4 leukemia
U251 CNS = system: U251 CNS
SNB-75 CNS = system: SNB-75 CNS

Measured: growth

Oc1ccc(Cl)c(Nc2ncnc3c2cnn3CC(Cl)c2ccc(Br)cc2)c1 (centres undefined)
active: LOX IMVI melanoma 0.654% | ACHN renal 8.02%
inactive: HCT-15 colon 37.9% | HT29 colon 57.2% | SNB-19 CNS 57.4% | PC-3 prostate 44.5% | SK-MEL-5 melanoma 48.8% | UACC-62 melanoma 55.6% | SK-MEL-28 melanoma 78.4% | SK-MEL-2 melanoma 84.8% | EKVX NSCLC 55.4% | SN12C renal 43.9% | UO-31 renal 21.3% | TK-10 renal 47.1% | CAKI-1 renal 18.3% | A498 renal 98.9% | CCRF-CEM leukemia 59.8% | MOLT-4 leukemia 34.7%

CN1C(=O)/C(=C/c2ccco2)S/C1=N/c1nccs1
inactive: HCT-15 colon 93.8% | HT29 colon 103% | U251 CNS 111% | PC-3 prostate 98.1% | SK-MEL-5 melanoma 98.9% | UACC-62 melanoma 86.7% | LOX IMVI melanoma 97.7% | SK-MEL-28 melanoma 112% | SK-MEL-2 melanoma 108% | EKVX NSCLC 91.8% | SN12C renal 100% | UO-31 renal 80.9% | TK-10 renal 130% | ACHN renal 100% | CAKI-1 renal 91.7% | A498 renal 107% | CCRF-CEM leukemia 96.8% | MOLT-4 leukemia 107%

O=C1Nc2ccccc2/C1=C/C(=O)c1cc2ccccc2oc1=O
active: ACHN renal -47.6%
inactive: HCT-15 colon 30.3% | HT29 colon 110% | SNB-19 CNS 101% | U251 CNS 107% | PC-3 prostate 95.1% | SK-MEL-5 melanoma 99.9% | UACC-62 melanoma 88.9% | LOX IMVI melanoma 91% | SK-MEL-2 melanoma 99.5% | EKVX NSCLC 89.6% | SN12C renal 99.3% | UO-31 renal 45.8% | TK-10 renal 102% | CAKI-1 renal 75.5% | A498 renal 223% | CCRF-CEM leukemia 54.7% | MOLT-4 leukemia 41%

COc1ccc(-c2nnc3c(/C=C/c4ccc(Br)cc4)nc4ccccc4n23)cc1
active: HCT-15 colon -60.7% | HT29 colon -34.1% | LOX IMVI melanoma -87.9% | SN12C renal -22.7% | CCRF-CEM leukemia 8.22% | MOLT-4 leukemia 1.9%
inactive: SNB-19 CNS 86.3% | U251 CNS 68.4% | PC-3 prostate 86.4% | SK-MEL-5 melanoma 49.4% | UACC-62 melanoma 40.8% | SK-MEL-28 melanoma 72.4% | SK-MEL-2 melanoma 92.9% | EKVX NSCLC 54% | UO-31 renal 41.1% | TK-10 renal 99.4% | ACHN renal 23% | CAKI-1 renal 27.8%

COc1cccc(C(N)=Nc2ccc(OCCCCCCCCn3cncn3)cc2)c1
inactive: HCT-15 colon 11.7% | SNB-75 CNS 60.8% | SNB-19 CNS 24.6% | PC-3 prostate 37.7% | UACC-62 melanoma 27.4% | LOX IMVI melanoma 20% | SK-MEL-28 melanoma 55.3% | SK-MEL-2 melanoma 14% | EKVX NSCLC 37.4% | SN12C renal 20.6% | UO-31 renal 39.5% | TK-10 renal 57% | ACHN renal 28% | CAKI-1 renal 40.3% | A498 renal 94.3% | CCRF-CEM leukemia 16.4% | MOLT-4 leukemia 16.8%

Cc1ccccc1Nc1nnc(-c2c[nH]c3ccccc23)o1
inactive: HCT-15 colon 16.8% | SNB-19 CNS 41% | U251 CNS 11.8% | PC-3 prostate 37.6% | UACC-62 melanoma 28.4% | LOX IMVI melanoma 29.1% | SK-MEL-28 melanoma 61.3% | EKVX NSCLC 20.1% | SN12C renal 33.8% | UO-31 renal 33.8% | TK-10 renal 60.2% | ACHN renal 39.5% | CAKI-1 renal 29.4% | A498 renal 101% | CCRF-CEM leukemia 10.5%
active: HT29 colon 2.95% | SK-MEL-5 melanoma -17% | SK-MEL-2 melanoma -10.8% | MOLT-4 leukemia 9.88%

O=c1[nH]c2ccccc2cc1COc1ccc(Nc2nccc(-c3ccc(Cl)cc3)n2)cc1
inactive: HCT-15 colon 101% | HT29 colon 105% | SNB-19 CNS 93.4% | U251 CNS 86.5% | PC-3 prostate 106% | SK-MEL-5 melanoma 99.1% | UACC-62 melanoma 94.4% | LOX IMVI melanoma 96% | SK-MEL-28 melanoma 105% | SK-MEL-2 melanoma 99.6% | EKVX NSCLC 104% | SN12C renal 100% | UO-31 renal 98.7% | TK-10 renal 111% | ACHN renal 84.9% | CAKI-1 renal 87.5% | A498 renal 118% | CCRF-CEM leukemia 103% | MOLT-4 leukemia 102%

O=C1Nc2ccccc2/C1=C\c1ccc(OCC(=O)c2ccc(Br)cc2)cc1
active: MOLT-4 leukemia 8.54%
inactive: HCT-15 colon 45.4% | HT29 colon 82.7% | SNB-19 CNS 79.6% | U251 CNS 71.5% | PC-3 prostate 62.4% | SK-MEL-5 melanoma 28.9% | UACC-62 melanoma 52.6% | LOX IMVI melanoma 28.9% | SK-MEL-28 melanoma 80.2% | SK-MEL-2 melanoma 72.4% | EKVX NSCLC 65.6% | SN12C renal 62.7% | UO-31 renal 48.5% | TK-10 renal 94.9% | ACHN renal 70% | CAKI-1 renal 67.8% | A498 renal 100% | CCRF-CEM leukemia 58.2%

Nc1cccc(-n2c(COc3ccc(I)cc3)nc3ccccc32)c1
inactive: HCT-15 colon 74.6% and 104% | HT29 colon 78.7% and 114% | SNB-19 CNS 93.5% and 98.6% | U251 CNS 84.8% and 101% | PC-3 prostate 63.9% and 104% | SK-MEL-5 melanoma 60% and 99.8% | UACC-62 melanoma 57.6% and 92.2% | LOX IMVI melanoma 80% and 101% | SK-MEL-28 melanoma 98.9% and 98.7% | SK-MEL-2 melanoma 82.5% and 105% | EKVX NSCLC 70.4% and 102% | SN12C renal 90.2% and 103% | UO-31 renal 43.6% and 81.3% | TK-10 renal 112% and 98.6% | ACHN renal 81.9% and 103% | CAKI-1 renal 56.8% and 97.2% | CCRF-CEM leukemia 82.8% and 99.3% | MOLT-4 leukemia 71.5% and 99.8%

COc1ccc(C(=O)c2cc(C(C)=O)c3c(C)cc(C)cn23)cc1
inactive: HCT-15 colon 65.9% | HT29 colon 72.5% | SNB-19 CNS 24.8% | U251 CNS 32.4% | PC-3 prostate 82.9% | SK-MEL-5 melanoma 33.6% | UACC-62 melanoma 63.4% | LOX IMVI melanoma 54.9% | SK-MEL-2 melanoma 70.9% | EKVX NSCLC 49.4% | SN12C renal 55% | UO-31 renal 67.5% | TK-10 renal 57.4% | ACHN renal 56.6% | CAKI-1 renal 38.6% | A498 renal 86.1% | CCRF-CEM leukemia 104% | MOLT-4 leukemia 82.3%

O=C(Cn1c(-c2ccccc2)nc2ccccc21)N=Nc1c(O)[nH]c2ccc(Br)cc12
active: HCT-15 colon 1.07% | HT29 colon -33.1% | SNB-19 CNS -35.5% | PC-3 prostate 9.01% | SK-MEL-5 melanoma -50.2% | UACC-62 melanoma -39.7% | LOX IMVI melanoma -24.7% | SK-MEL-28 melanoma -65.4% | SK-MEL-2 melanoma -8.9% | EKVX NSCLC -23.3% | SN12C renal 1.91% | UO-31 renal -47.5% | TK-10 renal -17.5% | ACHN renal -80% | CAKI-1 renal -8.86% | A498 renal -38.1%
inactive: CCRF-CEM leukemia 32.5% | MOLT-4 leukemia 20.8%

CN(C)CCOc1ccc(C(=O)C2[C@H](c3ccc(Cl)cc3)[C@@H](c3ccccc3)NC23C(=O)Nc2ccc(Cl)cc23)cc1 (some centres undefined)
active: HCT-15 colon -91.5% | HT29 colon -93.7% | SNB-19 CNS -96.2% | U251 CNS -82.9% | PC-3 prostate -89.9% | SK-MEL-5 melanoma -98.2% | UACC-62 melanoma -78.3% | LOX IMVI melanoma -96.3% | SK-MEL-28 melanoma -93.4% | SK-MEL-2 melanoma -92.5% | EKVX NSCLC -93.9% | SN12C renal -94.5% | UO-31 renal -99.7% | TK-10 renal -96.7% | ACHN renal -100% | CAKI-1 renal -98.6% | A498 renal -95.9% | CCRF-CEM leukemia -65.4% | MOLT-4 leukemia -77.4%
